PubChem BioAssay AID1159580 (chemical genetic matrix, 2015)
Where “and” joins values, the source holds several entries; their conditions need not be identical. Equal values may be shown once. In all, about 5,500 compounds went through this assay and about 2,000 (36%) were called active. Roughly 18% stayed inconclusive and do not appear here. No stated cut-off is given here; in the data, active means normalized growth mostly below about 0.91 (no sharp cut-off); inconclusive means no clear call, values can overlap the other calls; inactive means mostly above about 0.92. The list shows a part of the results.

Assay: chemical genetic growth profiling, strain panel (AID 1159580);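 further: tested at 20 µM; growth read once vehicle control cultures reached saturation at 30 °C; 1 = growth at the plate median or of vehicle wells; lower values mean less growth of the strain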
Details: S. cerevisiae deletion strains, growth OD

Measured: normalized growth

CCN(CCCc1ccccc1)CCCc1ccccc1
active: locus YAL026C, strain drs2, active compounds read low 0.862 | locus YDR137W, strain rgp1, active compounds read low 0.735 | locus YLR262C, strain YPT6 (second series), active compounds read low 0.701
inactive: locus YAL021C, strain ccr4, active compounds read low 0.915 | locus YAL030W, strain snc1, active compounds read low 0.991 | locus YBL061C, strain skt5, active compounds read low 0.981 | locus YBR009C, strain hhf1, active compounds read low 1.01 | locus YBR021W, strain FUR4, active compounds read low 0.977 | locus YBR023C, strain chs3, active compounds read low 0.96 | locus YBR171W, strain sec66, active compounds read low 0.97 | locus YBR229C, strain ROT2, active compounds read low 1 | locus YBR231C, strain swc5, active compounds read low 0.987 | locus YBR279W, strain paf1, active compounds read low 0.983 | locus YCL011C, strain gbp2, active compounds read low 0.966 | locus YCL016C, strain dcc1, active compounds read low 0.939 | locus YCL029C, strain bik1, active compounds read low 1.02 | locus YCL061C, strain MRC1, active compounds read low 0.965 | locus YCL069W, strain vba3, active compounds read low 0.985 | locus YCR088W, strain abp1, active compounds read low 0.99 | locus YDL005C, strain med2, active compounds read low 0.99 | locus YDL035C, strain GPR1, active compounds read low 0.976 | locus YDL040C, strain nat1, active compounds read low 0.984 | locus YDL074C, strain BRE1, active compounds read low 1.01 | locus YDL101C, strain DUN1, active compounds read low 1.02 | locus YDL134C, strain PPH21, active compounds read low 0.976 | locus YDL185W, strain tfp1, active compounds read low 1.03 | locus YDL192W, strain arf1, active compounds read low 1.02 | locus YDR001C, strain nth1, active compounds read low 0.985 | locus YDR069C, strain doa4, active compounds read low 0.974 | locus YDR101C, strain arx1, active compounds read low 1.03 | locus YDR150W, strain NUM1, active compounds read low 1 | locus YDR159W, strain sac3, active compounds read low 1.01 | locus YDR162C, strain NBP2, active compounds read low 1.01 | locus YDR195W, strain ref2 1.02 | locus YDR297W, strain sur2, active compounds read low 0.99 | locus YDR318W, strain mcm21, active compounds read low 1.01 | locus YDR334W, strain swr1, active compounds read low 0.983 | locus YDR335W, strain msn5, active compounds read low 0.983 | locus YDR388W, active compounds read low 1.02 | locus YDR392W, strain spt3, active compounds read low 0.951 | locus YDR502C, strain sam2, active compounds read low 1.02 | locus YEL003W, strain gim4, active compounds read low 0.99 | locus YEL037C, strain rad23, active compounds read low 0.984 | locus YEL061C, strain CIN8 (second series), active compounds read low 0.988 | locus YEL061C, strain CIN8, active compounds read low 1 | locus YER015W, strain faa2, active compounds read low 0.977 | locus YER016W, strain bim1, active compounds read low 1 | locus YER110C, active compounds read low 1.04 | locus YER111C, strain swi4, active compounds read low 0.962 | locus YER155C, strain BEM2 (second series), active compounds read low 0.99 | locus YER155C, strain BEM2, active compounds read low 0.999 | locus YER167W, strain BCK2, active compounds read low 0.975 | locus YFR010W, strain ubp6, active compounds read low 0.98 | locus YGL078C, strain dbp3, active compounds read low 1.02 | locus YGL086W, strain mad1, active compounds read low 1.01 | locus YGL167C, strain pmr1, active compounds read low 0.983 | locus YGL173C, strain kem1, active compounds read low 0.979 | locus YGL227W, strain vid30, active compounds read low 0.994 | locus YGL240W, strain doc1, active compounds read low 0.971 | locus YGL248W, strain PDE1, active compounds read low 0.997 | locus YGL253W, strain hxk2, active compounds read low 0.978 | locus YGR078C, strain PAC10, active compounds read low 1 | locus YGR135W, strain pre9, active compounds read low 1.01 | locus YGR252W, strain gcn5, active compounds read low 0.945 | locus YHR013C, strain ard1, active compounds read low 0.927 | locus YHR027C, strain rpn1, active compounds read low 0.978 | locus YHR030C, strain SLT2, active compounds read low 1 and 1.01 | locus YHR079C, strain IRE1 (second series), active compounds read low 1.03 | locus YHR079C, strain IRE1, active compounds read low 1.03 | locus YHR094C, strain hxt1, active compounds read low 1.03 | locus YHR129C, strain ARP1, active compounds read low 1 | locus YHR142W, strain chs7, active compounds read low 0.93 | locus YHR200W, strain rpn10, active compounds read low 1.02 | locus YIL066C, strain RNR3, active compounds read low 0.965 | locus YIL073C, strain SPO22, active compounds read low 0.999 | locus YIL125W, strain kgd1, active compounds read low 1.03 | locus YIR030C, strain dcg1, active compounds read low 1.03 | locus YJL092W, strain hpr5, active compounds read low 0.976 | locus YJL095W, strain BCK1 (second series), active compounds read low 0.981 | locus YJL095W, strain BCK1, active compounds read low 1.02 | locus YJL115W, strain asf1, active compounds read low 0.98 | locus YJL129C, strain trk1, active compounds read low 0.956 | locus YJL134W, strain LCB3, active compounds read low 1 | locus YJL154C, strain vps35, active compounds read low 0.977 | locus YJL164C, strain tpk1, active compounds read low 0.97 | locus YJL166W, strain qcr8, active compounds read low 0.93 | locus YJL168C, strain set2, active compounds read low 1.02 | locus YJL187C, strain SWE1 (second series), active compounds read low 1.02 | locus YJL187C, strain SWE1, active compounds read low 0.991 | locus YJR043C, strain POL32, active compounds read low 0.949 | locus YJR066W, strain TOR1, active compounds read low 0.985 | locus YKL009W, strain mrt4, active compounds read low 1.01 | locus YKL068W, active compounds read low 1.01 | locus YKL085W, strain MDH1 (second series), active compounds read low 1 | locus YKL085W, strain MDH1, active compounds read low 1 | locus YKL160W, strain elf1, active compounds read low 0.935 | locus YKR001C, strain vps1, active compounds read low 1.02 | locus YKR026C, strain gcn3, active compounds read low 0.983 | locus YKR091W, strain srl3, active compounds read low 0.99 | locus YLL001W, strain dnm1, active compounds read low 0.914 | locus YLL026W, active compounds read low 0.997 | locus YLL041C, strain sdh2, active compounds read low 0.989 | locus YLR027C, strain aat2, active compounds read low 0.982 | locus YLR039C, strain RIC1, active compounds read low 1.04 | locus YLR058C, strain SHM2, active compounds read low 1.02 | locus YLR102C, strain apc9, active compounds read low 1.02 | locus YLR113W, strain HOG1, active compounds read low 1.01 | locus YLR221C, strain rsa3, active compounds read low 0.961 | locus YLR258W, strain gsy2, active compounds read low 0.973 | locus YLR262C, strain YPT6, active compounds read low 1.06 | locus YLR268W, strain sec22, active compounds read low 1.03 | locus YLR320W, strain mms22, active compounds read low 0.894 | locus YLR330W, strain CHS5, active compounds read low 0.994 | locus YLR342W, strain FKS1 (second series), active compounds read low 0.963 | locus YLR342W, strain FKS1, active compounds read low 0.981 | locus YLR357W, strain rsc2, active compounds read low 0.953 | locus YLR370C, strain arc18, active compounds read low 0.963 | locus YLR371W, strain rom2, active compounds read low 1.02 | locus YLR384C, strain iki3, active compounds read low 0.983 | locus YLR418C, strain cdc73, active compounds read low 0.988 | locus YML016C, strain PPZ1, active compounds read low 1.01 | locus YML032C, strain rad52, active compounds read low 1.01 | locus YML120C, strain ndi1, active compounds read low 0.943 | locus YML124C, strain tub3, active compounds read low 1.02 | locus YMR058W, strain fet3, active compounds read low 0.97 | locus YMR078C, strain ctf18, active compounds read low 1.03 | locus YMR125W, strain sto1, active compounds read low 0.96 | locus YMR129W, active compounds read low 0.984 | locus YMR205C, strain PFK2, active compounds read low 0.952 | locus YMR223W, strain ubp8, active compounds read low 1.02 | locus YMR231W, strain pep5, active compounds read low 0.99 | locus YMR307W, strain GAS1, active compounds read low 1.06 | locus YNL067W, strain RPL9B, active compounds read low 1.02 | locus YNL071W, strain lat1, active compounds read low 0.973 | locus YNL153C, strain GIM3, active compounds read low 1 | locus YNL183C, strain NPR1, active compounds read low 0.957 | locus YNL209W, strain ssb2, active compounds read low 0.975 | locus YNL233W, strain BNI4, active compounds read low 1.03 | locus YNL248C, strain rpa49, active compounds read low 0.951 | locus YNL250W, strain rad50, active compounds read low 1.02 | locus YNL271C, strain bni1, active compounds read low 1.04 | locus YNL298W, strain CLA4, active compounds read low 1.03 | locus YNL307C, strain MCK1, active compounds read low 1.04 | locus YNL322C, strain KRE1 (second series), active compounds read low 0.992 | locus YNR049C, strain mso1, active compounds read low 0.977 | locus YNR052C, strain pop2, active compounds read low 1.03 | locus YOL006C, strain TOP1, active compounds read low 0.909 | locus YOL012C, strain htz1 0.929 | locus YOL147C, strain pex11, active compounds read low 1.03 | locus YOR001W, strain rrp6, active compounds read low 0.982 | locus YOR061W, strain CKA2, active compounds read low 1.01 | locus YOR069W, strain VPS5, active compounds read low 1.01 | locus YOR070C, strain gyp1, active compounds read low 0.979 | locus YOR080W, strain dia2, active compounds read low 0.984 | locus YOR083W, strain WHI5, active compounds read low 0.93 | locus YOR106W, strain vam3, active compounds read low 0.961 | locus YOR136W, strain idh2, active compounds read low 1.03 | locus YOR144C, strain elg1, active compounds read low 1.03 | locus YOR184W, strain ser1, active compounds read low 1.05 | locus YOR231W, strain MKK1, active compounds read low 1.01 | locus YOR265W, strain rbl2, active compounds read low 1 | locus YOR270C, strain vph1, active compounds read low 0.885 | locus YOR290C, strain snf2, active compounds read low 0.919 | locus YOR316C, strain cot1, active compounds read low 1.03 | locus YPL051W, strain arl3, active compounds read low 0.93 | locus YPL078C, strain atp4, active compounds read low 0.932 | locus YPL106C, strain sse1, active compounds read low 0.947 | locus YPL240C, strain hsp82, active compounds read low 0.996 | locus YPL241C, strain CIN2, active compounds read low 1 | locus YPL256C, strain CLN2, active compounds read low 1.01 | locus YPR119W, strain clb2, active compounds read low 1.03 | locus YPR141C, strain kar3, active compounds read low 1.04 | locus YPR163C, strain tif3, active compounds read low 1.05 | locus YPR167C, strain met16, active compounds read low 1.03 | strain wtn01, active compounds read low 1.04
